Assay outcomes as filed in PubChem.
A selection: hits, their analogues and other compounds. The true share with any hit is near 11%.
HCV inhibitor: HCV inhibition; AID 651820; hit rate 3.4% among 340,000; Potency, µM (series often up to 41.8 µM), most hits filed as inhibitors; Huh7.5.1 HCVcc-Cre infection, luciferase reporter, 44 h
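Cells (1,000/well) were plated 4 h before compound, then infected with HCVcc-Cre virus (~0.5 moi). After 44 h further culture, infection was read as luciferase luminescence following a 15 min substrate incubation at room temperature.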
AmpC detergent: AmpC beta-lactamase inhibition with detergent present; AmpC hydrolysis of nitrocefin, absorbance 480 nm, 0.01% Triton; Potency, µM (series often up to 114 µM), usual class: inhibitors; hit rate 0.041% among 370,000; AID 485294; note: nearly all actives have a fitted effect of over 25% in size
Target sequence (P00811 whole entry, looked up): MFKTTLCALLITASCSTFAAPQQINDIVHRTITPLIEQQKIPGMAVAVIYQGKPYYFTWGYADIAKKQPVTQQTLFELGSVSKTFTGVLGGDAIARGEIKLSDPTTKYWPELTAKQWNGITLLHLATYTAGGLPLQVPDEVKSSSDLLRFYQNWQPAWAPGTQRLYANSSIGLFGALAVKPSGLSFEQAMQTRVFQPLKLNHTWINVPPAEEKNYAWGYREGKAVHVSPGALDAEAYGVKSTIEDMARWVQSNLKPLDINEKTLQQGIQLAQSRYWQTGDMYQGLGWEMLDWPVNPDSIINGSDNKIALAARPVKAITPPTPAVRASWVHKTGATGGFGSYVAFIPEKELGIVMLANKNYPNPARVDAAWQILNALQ
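20 mM phosphate pH 7.0 + 0.01% (detergent screen) or 0.0001% Triton X-100; 5.3 nM AmpC reagent; cpd preinc 15 min RT; nitrocefin (800 uM stock) to start; A480 q20 s × 4 min; Activity was normalised to no-enzyme and no-compound control wells.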
AMA1-RON2 inh: inhibitors of Plasmodium falciparum AMA1-RON2 interaction; AlphaScreen AMA1-biotinylated RON2 peptide binding; Potency, µM (series often up to 58.2 µM), hits mostly inhibitors; hit rate 0.2% among 360,000; note: nearly all actives have a fitted effect of over 45% in size
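AMA1 (3D7) with his tag at 25 nM final met compounds first, then biotinylated RON2 peptide at 25 nM; detection used donor plus acceptor beads, 10 µg/mL apiece, read by AlphaScreen after 30 min at room temperature.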
Pf growth 96h: inhibits malaria parasite growth, 96 h | P. falciparum luciferase reporter growth, 96 h | Potency, µM (series often up to 28.7 µM), usual class: inhibitors | hit rate 6.9% among 320,000
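Plates of compound plus infected erythrocytes (2% hematocrit, 0.05% parasitemia final) incubate 96 hours, 37 C, 5% CO2. Detection reagent added; reduced luminescence from the parasites' luciferase reporter flags inhibition.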
AmpC inh no detg: blocks E. coli AmpC beta-lactamase in detergent-free assay. hit rate 0.52% among 330,000. AmpC nitrocefin hydrolysis, absorbance 480 nm, 0.0001% Triton. Potency, µM (doses to about 57.1 µM), most hits filed as inhibitors. P00811; note: nearly all actives have a fitted effect of over 20% in size
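20 mM phosphate pH 7.0 + 0.01% (detergent screen) or 0.0001% Triton X-100; 5.3 nM AmpC reagent; cpd preinc 15 min RT; nitrocefin (800 uM stock) to start; A480 q20 s × 4 min; Activity was normalised to no-enzyme and no-compound control wells.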
Pf growth 48h: P. falciparum growth inhibition at 48 hours (one generation) | P. falciparum luciferase growth in erythrocytes, 48 h | Potency, µM (top dose mostly 28.7 µM), actives largely listed as inhibitors | hit rate 5.9% among 310,000 | AID 504832
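Luciferase-expressing parasites in RBCs, 2% Hct / 0.1% parasitemia final; RPMI 1640 + 0.5% Albumax; 37 C, 5% CO2, one generation; luminescence read-out, lower signal = inhibition.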
Hits are given with their value; 0 = inactive; ? = inconclusive; - = not tested or not shown; [ ] = remark or other dose. Calls come from the whole dose curve; as a rule, active = well fitted curve in the direction sought with a large enough effect; inconclusive = small, poorly fitted or top-dose-only effect, or another doubt; inactive = no such curve, though single readings can be large; an effect the other way counts as inactive or inconclusive.

SMILES | HCV inhibitor | AmpC detergent | AMA1-RON2 inh | Pf growth 96h | AmpC inh no detg | Pf growth 48h
COc1ccc2c(c1)sc1ncc(C(=O)NCc3ccc(OC(C)C)cc3)c(=O)n12 | - | 0 | - | - | - | -
CC1CCCN(S(=O)(=O)c2ccc(N3CCCCS3(=O)=O)cc2)C1 (stereo not drawn) | - | 0 | - | - | - | -
C=C1C(=O)c2sccc2C(c2ccc(OC)c(OC)c2)C1COC(C)=O (stereo not drawn) | 1.4µM | - | 0 | - | - | -
Nc1ccc2nc(-c3ccc(-c4nc5ccc(N)cc5[nH]4)cc3)[nH]c2c1 | 0 | 0 | 0 | 2.33µM | 0 | 11.7µM
C=C1CC2C(CC[C@]3(C)C(=O)CCC23)[C@]2(C)C=CC(=O)C=C12 (stereo partly drawn) | - | - | - | 13µM | - | ?
C=COCCCNc1ncnc2sc(-c3ccccc3)cc12 | 8.91µM | 0 | 0 | ? | 0 | 0
Cc1nc(CS(=O)(=O)c2ccccc2)cc(Sc2ccccc2Cl)n1 | 0 | 0 | 0 | 0 | ? | 0
COc1cc([N+](=O)[O-])ccc1NC(=O)Nc1ccc2c(c1)OCCO2 | 7.1µM | 0 | 0 | 0 | 0 | 0
CC(=O)N1CC=CC1(CC(C)C)C(=O)NCCc1c[nH]c2ccccc12 (stereo not drawn) | 0 | 0 | 0 | 0 | 0 | 0
Cc1ccc(C#CC[N+]2(C)CCCCC2)cc1 | 0 | 0 | 0 | 1.9µM | 0 | 6.6µM
Cc1cccc(NS(=O)(=O)c2cc3c(cc2C)n(C)c(=O)c(=O)n3C)c1 | 0 | 0 | 0 | 13µM | 0 | ?
O=C(NC(=S)Nc1ccccn1)c1cc(-c2ccccc2)nc2ccccc12 | 0 | 0 | 0 | 0 | 0 | 0
Cc1nnc2sc(SCC(=O)Nc3ccc(Cl)cc3)nn2c1=O | 0 | 0 | 0 | ? | 0 | ?
C=CCn1c(O)c(N=NC(=O)OCC)c2ccccc21 | 0 | ? | 0[2.32 µM] | 0 | 0 | 0
Cc1ccc(-n2nc(C(=O)N(C)c3ccc(C)c(C)c3)c3c4ccccc4n(C)c3c2=O)cc1 | - | 0 | - | - | - | -
COc1ccc(-n2c(=O)c3c(c4cc(OC)ccc4n3C)n(Cc3ccc(F)cc3Cl)c2=O)cc1 | - | 0 | - | - | - | -
Clc1ncnc2scc(-c3ccc(Br)cc3)c12 | ? | 0 | 0 | 0.33µM | 0 | 0.83µM
COc1ccc(-c2noc(CNC(=O)CCN3C(=O)[C@H]4CC=CC[C@H]4C3=O)n2)cc1 | 0 | 0 | 0 | 12µM | 0 | 0
COc1ccc(NC(=O)/C=C/c2ccc(S(=O)(=O)N3CCOCC3)cc2)cc1 | 0 | 0 | 0 | 0 | 0 | 0
O=C(c1cn(-c2ccccc2)nc1-c1ccccc1)N1CCOCC1 | 0 | 0 | 0 | 0 | 0 | -
CCC(C)(C)n1nnnc1C(c1cccs1)N1CCc2ccccc21 (stereo not drawn) | 0 | 0 | 0 | 0[5.75 µM] | 0 | 9.28µM
CCOc1ccc(S(=O)(=O)N2CCN(c3ccccc3)CC2)cc1C(N)=O | - | 0 | - | - | - | -
COc1ccc(-c2nc3scc(CCNS(=O)(=O)c4ccc(F)cc4C)n3n2)cc1 | - | 0 | - | - | - | -
CCOc1ccc(CNc2ccc3c(c2)ncn3C)cc1 | 0 | 0 | 0 | 10µM | 0 | 0
COc1ccc(C(=O)c2ccccc2)c2c(O)ccc(C(=O)c3ccccc3)c12 | 2.5µM | 0 | 0 | - | 0 | ?
SMILES | HCV inhibitor | AmpC detergent | AMA1-RON2 inh | Pf growth 96h | AmpC inh no detg | Pf growth 48h
CCOC(=O)c1cc(S(=O)(=O)N2CCN(c3ccc(C(C)=O)cc3)CC2)[nH]n1 | - | 0 | - | - | - | -
COc1cccc(N2CCN(S(=O)(=O)c3cc(-c4cc(C)no4)ccc3C)CC2)c1 | - | 0 | - | - | - | -
Cc1ccc2cccc(NC(=O)c3ccc(-c4cc(Cl)ccc4Cl)o3)c2n1 | - | 0 | - | - | - | -
COC(=O)C1=C(C(C)=O)C(c2ccc(C)cc2)n2nnnc2N1 (stereo not drawn) | 0 | 0 | 0 | ? | 0 | -
COc1ccc(-c2nn(-c3ccccc3)cc2/C=C/C(=O)N2CCN(c3ccccn3)CC2)cc1 | ? | 0 | 0 | 10µM | 0 | ?
Clc1ccccc1Nc1ncnc2c1nc1n2CCCCC1 | - | 0 | - | - | - | -
CC(=O)N1CCOc2ccc(S(=O)(=O)N3CCC(C(=O)Nc4ccc(F)cc4)CC3)cc21 | ? | 0 | 0 | 15µM | 0 | ?
Nc1nc(Cl)c(C=O)c(N2CCCCC2)n1 | 10µM | 0 | 0 | 0 | 0 | ?
Cc1ccc(N(CC(=O)Nc2ccc(C)c(F)c2)S(=O)(=O)c2c(C)n[nH]c2C)cc1 | - | 0 | - | - | - | -
Cc1ccc(-c2nc3ccccc3[nH]2)cc1NC(=S)NC(=O)c1ccccc1Br | ? | 0 | 0 | 0 | 0 | ?
COc1ccc(N2CCN(C(=O)CCCN3C(=O)c4cccc5cccc(c45)C3=O)CC2)cc1 | ? | 0 | ? | 0 | 0 | ?
S=C(NCCC(c1ccccc1)c1ccccc1)Nc1ccccc1Cl | 0 | 0 | 0 | 4.7µM | 0 | ?
CC(C)CCNC(=O)CN1C(=O)CSc2ccc(S(=O)(=O)N3CCCCC3)cc21 | - | 0 | - | - | - | -
